Assay outcomes (PubChem)
TROY NFkB inh – blocks TROY-dependent signaling in reporter cells. Q293 LMP1-TROYcd NF-kB luciferase reporter, 4 h. inhibition, % at 10 µM. hit rate 0.98% among 360,000. AID 1347056;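 active = compounds whose plate-normalised and pattern-corrected inhibition of the luciferase reporter signal at the single screening dose is 50% or more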
TWEAK Fn14 block – inhibitors of TWEAK-Fn14 interaction signaling. TWEAK-stimulated Fn14 reporter cells, luciferase luminescence, 8 h. inhibition, % at 10 µM. hit rate 2% among 360,000. AID 1159606; in the data active = inhibition above about 50%
CF NFkB block – blocks PAF-induced NF-kB reporter in cystic fibrosis cells | KKLEB NF-kB-GFP reporter, GFP fluorescence overnight | inhibition, % at 5 µM | hit rate 0.86% among 360,000;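 active = at least 50% inhibition at 5 µM, scaled per plate between neutral and stimulator controls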;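 note: PAF is a Pseudomonas aeruginosa culture filtrate used as stimulus; plate controls were PAF-stimulated DMSO wells for no effect and unstimulated DMSO wells for full effect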
Peg3 promoter – inhibitors of Peg3 promoter | HeLa PEG-Prom luciferase reporter, luminescence, overnight | inhibition, % at 20 µM | hit rate 1.7% among 360,000 | AID 588405;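 active = inhibition of at least 50% at 20 µM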
HIF-2a block – HIF-2a inhibition; 786-0 RCC cells HIF-2a reporter, luciferase luminescence, overnight; inhibition, % at 18.8 µM; hit rate 0.72% among 360,000; AID 624352;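 active = inhibition of the luminescence signal of 40% or more relative to plate controls, in a single-dose primary screen at 18.75 µM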
KKLEB cytotox – counter-screen for CF NF-kB inhibitors: cytotoxicity; KKLEB CF airway cells viability, ATPlite luminescence, overnight; hits give low values; cells stimulated with P. aeruginosa culture filtrate; activity change (cytotoxicity), % at 5 µM; hit rate 0.36% among 360,000; AID 602141;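 active = corrected activity change at or below -50% at 5 µM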
The depositor's hits bear a star. Rows were chosen to be rich in hits. Some 4% of all compounds tested hit in one or more screens of this group.

Results for COc1ccc(CCNC(=O)c2cn3ccc(C)cc3n2)cc1OC ?
TROY NFkB inh: 7; TWEAK Fn14 block: 5; CF NFkB block: 1; Peg3 promoter: -3; HIF-2a block: -19; KKLEB cytotox: -3

How did CCCCN(C)C(=S)Nc1ccc2nc(N3CCN(CC)CC3)cc(C)c2c1 do in these assays?
TROY NFkB inh: 62*; TWEAK Fn14 block: 34; CF NFkB block: 4; Peg3 promoter: -18; HIF-2a block: -6; KKLEB cytotox: -7

How did Nc1nc(N)nc(-c2ccccc2O)n1 do in these assays?
TWEAK Fn14 block: 6; CF NFkB block: 16; Peg3 promoter: -78; HIF-2a block: -58; KKLEB cytotox: 5

What do the screens show for `c1ccc2c(c1)oc1c(N3CCOCC3)ncnc12`?
TROY NFkB inh: 0; TWEAK Fn14 block: -23; CF NFkB block: -19; Peg3 promoter: -96; HIF-2a block: -105; KKLEB cytotox: 14

What do the screens show for `O=C(COC(=O)c1ccccc1C(=O)c1ccccc1)NCCc1ccc(Cl)cc1Cl`?
TROY NFkB inh: 18; TWEAK Fn14 block: 12; CF NFkB block: 8; Peg3 promoter: 32; HIF-2a block: 8; KKLEB cytotox: -3

What do the screens show for `COc1ccc(CCNC(=O)c2cc(C(=O)c3cc(Cl)ccc3O)cn(CCc3ccc(OC)cc3)c2=O)cc1`?
TROY NFkB inh: 17; TWEAK Fn14 block: 46; CF NFkB block: 16; Peg3 promoter: 39; HIF-2a block: 20; KKLEB cytotox: -4

Results for CC1(C)CC(=O)c2sc(NC(=O)c3cccs3)nc2C1 ?
TROY NFkB inh: -27; TWEAK Fn14 block: 54*; CF NFkB block: -12; Peg3 promoter: -71; HIF-2a block: -51; KKLEB cytotox: -16

Results for O=C(c1ccc2c(Cl)c3c(nc2c1)CCCC3)N1CCN(c2ccc(F)cc2)CC1 ?
TROY NFkB inh: -2; TWEAK Fn14 block: -23; CF NFkB block: 29; Peg3 promoter: 35; HIF-2a block: 7; KKLEB cytotox: -14

What do the screens show for `CC(=O)c1ccc(NS(=O)(=O)c2ccc(C)cc2)cc1`?
TROY NFkB inh: -5; TWEAK Fn14 block: -4; CF NFkB block: -10; Peg3 promoter: 11; HIF-2a block: 3; KKLEB cytotox: -1

Results for COc1ccccc1/C=C1\SC(=S)N(CCC(=O)NNC(=O)c2ccccc2OC)C1=O ?
TROY NFkB inh: 44; TWEAK Fn14 block: 46; CF NFkB block: -10; Peg3 promoter: 9; HIF-2a block: 44*; KKLEB cytotox: 0

Results for N#C/C(=N\Nc1ccc(S(=O)(=O)N2CCc3ccccc32)cc1)C(N)=S ?
TROY NFkB inh: 72*; TWEAK Fn14 block: 58*; CF NFkB block: 58*; Peg3 promoter: 43; HIF-2a block: 32; KKLEB cytotox: -9

What do the screens show for `O=C(O)CCCN1C(=O)/C(=C\C(Cl)=C\c2ccccc2)SC1=S`?
TROY NFkB inh: 26; TWEAK Fn14 block: 102*; CF NFkB block: -27; Peg3 promoter: 108*; HIF-2a block: 94*; KKLEB cytotox: -13

How did CCN(CC)C(=S)Oc1c(Cl)cccc1Cl do in these assays?
TROY NFkB inh: 3; TWEAK Fn14 block: 5; CF NFkB block: -4; Peg3 promoter: 0; HIF-2a block: 19; KKLEB cytotox: -3

Results for COC(=O)C1CCN(C(=O)c2ccc(OC)c(S(=O)(=O)N3CCCc4ccccc43)c2)CC1 ?
TROY NFkB inh: -3; TWEAK Fn14 block: 18; CF NFkB block: -25; Peg3 promoter: 12; HIF-2a block: 17; KKLEB cytotox: 3

How did CSc1nc2c(cnn2-c2ccc(C)c(C)c2)c(=O)[nH]1 do in these assays?
TROY NFkB inh: 0; TWEAK Fn14 block: -30; CF NFkB block: 5; Peg3 promoter: 59*; HIF-2a block: 6; KKLEB cytotox: -5

How did O=C(O)c1cc(-c2ccc(Cl)cc2)n(-c2cccc(Cl)c2)n1 do in these assays?
TROY NFkB inh: -12; TWEAK Fn14 block: -8; CF NFkB block: 4; Peg3 promoter: 11; HIF-2a block: 18; KKLEB cytotox: 2

How did CC(C)(C)C(=O)Nc1ccc(-c2cc3cc(Cl)ccc3o2)cc1 do in these assays?
TROY NFkB inh: 61*; TWEAK Fn14 block: 58*; CF NFkB block: 16; Peg3 promoter: -105; HIF-2a block: -32; KKLEB cytotox: -15
